Measured values published in ChEMBL document CHEMBL1961873, “Compounds: GSK PKIS; Assays: Nanosyn kinase panel” (2012).

Columns and labels:
[1] = target: T1, Ephrin type-B receptor 2 (Homo sapiens) (UniProt P29323); conditions: at 1 µM
T1 sequence (whole entry): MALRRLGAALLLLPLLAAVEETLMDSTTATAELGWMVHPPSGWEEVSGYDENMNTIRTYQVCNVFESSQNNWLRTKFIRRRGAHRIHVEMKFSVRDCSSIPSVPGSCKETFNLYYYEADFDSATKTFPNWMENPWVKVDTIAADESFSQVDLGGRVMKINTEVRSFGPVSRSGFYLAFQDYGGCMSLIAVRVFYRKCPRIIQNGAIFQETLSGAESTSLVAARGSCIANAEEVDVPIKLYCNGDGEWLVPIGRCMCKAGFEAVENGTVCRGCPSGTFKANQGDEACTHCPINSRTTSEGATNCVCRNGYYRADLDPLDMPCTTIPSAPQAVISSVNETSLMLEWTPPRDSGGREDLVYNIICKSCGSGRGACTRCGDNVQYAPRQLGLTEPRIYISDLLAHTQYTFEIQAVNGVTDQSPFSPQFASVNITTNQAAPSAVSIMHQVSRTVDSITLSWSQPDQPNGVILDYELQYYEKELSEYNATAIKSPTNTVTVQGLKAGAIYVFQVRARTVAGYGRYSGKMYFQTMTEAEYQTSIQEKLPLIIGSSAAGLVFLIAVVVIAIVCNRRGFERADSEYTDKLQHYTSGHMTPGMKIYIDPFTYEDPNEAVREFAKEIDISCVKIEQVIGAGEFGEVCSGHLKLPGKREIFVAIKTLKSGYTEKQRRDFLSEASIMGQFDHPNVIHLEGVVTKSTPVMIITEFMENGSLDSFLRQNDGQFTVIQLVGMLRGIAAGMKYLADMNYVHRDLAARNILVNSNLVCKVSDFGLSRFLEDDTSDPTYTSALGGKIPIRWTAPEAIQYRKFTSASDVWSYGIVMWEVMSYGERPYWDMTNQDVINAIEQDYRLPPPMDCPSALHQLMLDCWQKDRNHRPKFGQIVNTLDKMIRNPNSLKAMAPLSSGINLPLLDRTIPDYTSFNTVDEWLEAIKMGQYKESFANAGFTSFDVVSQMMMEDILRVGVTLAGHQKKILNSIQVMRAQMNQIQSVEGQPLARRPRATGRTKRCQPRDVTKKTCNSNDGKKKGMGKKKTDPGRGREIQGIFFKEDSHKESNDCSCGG

[2] = target: T2, Ephrin type-B receptor 3 (Homo sapiens) (UniProt P54753); conditions: at 0.1 µM
T2 sequence (whole entry): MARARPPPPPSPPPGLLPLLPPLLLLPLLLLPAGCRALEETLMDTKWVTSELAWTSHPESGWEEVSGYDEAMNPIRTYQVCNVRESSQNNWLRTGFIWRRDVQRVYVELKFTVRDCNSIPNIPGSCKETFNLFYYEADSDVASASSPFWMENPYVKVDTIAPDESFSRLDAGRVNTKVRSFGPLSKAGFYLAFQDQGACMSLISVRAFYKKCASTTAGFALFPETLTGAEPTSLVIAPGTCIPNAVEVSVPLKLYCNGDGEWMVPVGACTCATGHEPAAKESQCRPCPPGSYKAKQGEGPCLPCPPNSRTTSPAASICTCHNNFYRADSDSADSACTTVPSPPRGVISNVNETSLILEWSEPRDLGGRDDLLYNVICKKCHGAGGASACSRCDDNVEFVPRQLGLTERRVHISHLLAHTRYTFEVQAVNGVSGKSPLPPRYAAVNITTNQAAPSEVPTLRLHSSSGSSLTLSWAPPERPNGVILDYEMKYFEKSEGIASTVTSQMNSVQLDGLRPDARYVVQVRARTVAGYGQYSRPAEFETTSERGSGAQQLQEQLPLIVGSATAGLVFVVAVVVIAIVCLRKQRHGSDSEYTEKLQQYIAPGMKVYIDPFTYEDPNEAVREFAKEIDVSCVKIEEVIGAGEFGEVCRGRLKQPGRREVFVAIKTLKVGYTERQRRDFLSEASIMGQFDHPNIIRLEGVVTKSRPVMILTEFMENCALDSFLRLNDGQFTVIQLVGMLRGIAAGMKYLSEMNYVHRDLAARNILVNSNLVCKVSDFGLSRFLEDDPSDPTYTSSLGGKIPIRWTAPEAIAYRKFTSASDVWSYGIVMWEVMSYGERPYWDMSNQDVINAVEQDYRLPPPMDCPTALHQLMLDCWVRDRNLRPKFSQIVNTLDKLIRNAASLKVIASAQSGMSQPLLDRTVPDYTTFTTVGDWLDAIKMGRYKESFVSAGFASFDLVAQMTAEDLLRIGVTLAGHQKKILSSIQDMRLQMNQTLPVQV

[3] = target: T2, Ephrin type-B receptor 3 (Homo sapiens); conditions: at 1 µM
[4] = target: T3, Ephrin type-B receptor 4 (Homo sapiens) (UniProt P54760); conditions: at 0.1 µM
T3 sequence (whole entry): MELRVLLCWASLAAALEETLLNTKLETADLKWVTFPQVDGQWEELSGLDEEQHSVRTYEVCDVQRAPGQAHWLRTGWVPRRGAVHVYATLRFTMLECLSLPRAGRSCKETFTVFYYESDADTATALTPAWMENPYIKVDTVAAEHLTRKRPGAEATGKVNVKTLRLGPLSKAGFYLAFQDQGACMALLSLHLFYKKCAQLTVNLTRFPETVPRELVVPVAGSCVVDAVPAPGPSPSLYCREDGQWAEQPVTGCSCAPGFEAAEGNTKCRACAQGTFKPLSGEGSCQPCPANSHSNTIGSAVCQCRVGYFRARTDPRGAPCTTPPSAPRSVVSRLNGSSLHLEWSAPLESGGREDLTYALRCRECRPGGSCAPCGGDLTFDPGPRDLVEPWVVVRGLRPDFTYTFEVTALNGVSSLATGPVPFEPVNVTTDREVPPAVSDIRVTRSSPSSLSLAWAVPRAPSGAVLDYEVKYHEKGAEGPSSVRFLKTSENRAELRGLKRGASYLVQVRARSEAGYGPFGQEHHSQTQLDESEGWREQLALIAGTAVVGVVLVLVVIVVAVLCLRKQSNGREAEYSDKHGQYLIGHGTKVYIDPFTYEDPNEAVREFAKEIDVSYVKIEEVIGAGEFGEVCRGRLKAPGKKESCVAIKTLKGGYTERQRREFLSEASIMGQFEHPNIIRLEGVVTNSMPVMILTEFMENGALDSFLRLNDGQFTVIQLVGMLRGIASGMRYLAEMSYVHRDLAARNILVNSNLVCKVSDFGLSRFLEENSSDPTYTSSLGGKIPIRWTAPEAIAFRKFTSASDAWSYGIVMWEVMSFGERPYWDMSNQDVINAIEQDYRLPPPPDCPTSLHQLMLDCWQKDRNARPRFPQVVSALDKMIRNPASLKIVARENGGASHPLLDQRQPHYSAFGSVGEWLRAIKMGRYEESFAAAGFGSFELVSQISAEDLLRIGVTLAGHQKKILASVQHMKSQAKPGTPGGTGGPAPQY

[5] = target: T3, Ephrin type-B receptor 4 (Homo sapiens); conditions: at 1 µM
[6] = target: Receptor tyrosine-protein kinase erbB-2 (Homo sapiens) (UniProt P04626); conditions: at 0.1 µM
[7] = target: Receptor tyrosine-protein kinase erbB-2 (Homo sapiens) (UniProt P04626); conditions: at 1 µM
[8] = target: Receptor tyrosine-protein kinase erbB-4 (Homo sapiens) (UniProt Q15303); conditions: at 0.1 µM
[9] = target: Receptor tyrosine-protein kinase erbB-4 (Homo sapiens) (UniProt Q15303); conditions: at 1 µM
[10] = target: Tyrosine-protein kinase Fer (Homo sapiens) (UniProt P16591); conditions: at 0.1 µM
[11] = target: Tyrosine-protein kinase Fer (Homo sapiens) (UniProt P16591); conditions: at 1 µM
[12] = target: Tyrosine-protein kinase Fes/Fps (Homo sapiens) (UniProt P07332); conditions: at 0.1 µM
[13] = target: Tyrosine-protein kinase Fes/Fps (Homo sapiens) (UniProt P07332); conditions: at 1 µM
[14] = target: Fibroblast growth factor receptor 1 (Homo sapiens) (UniProt P11362); conditions: at 0.1 µM
[15] = target: Fibroblast growth factor receptor 1 (Homo sapiens) (UniProt P11362); conditions: at 1 µM
[16] = target: Fibroblast growth factor receptor 2 (Homo sapiens) (UniProt P21802); conditions: at 0.1 µM
[17] = target: Fibroblast growth factor receptor 2 (Homo sapiens) (UniProt P21802); conditions: at 1 µM
[18] = target: Fibroblast growth factor receptor 3 (Homo sapiens) (UniProt P22607); conditions: at 0.1 µM
[19] = target: Fibroblast growth factor receptor 3 (Homo sapiens) (UniProt P22607); conditions: at 1 µM
[20] = target: Fibroblast growth factor receptor 4 (Homo sapiens) (UniProt P22455); conditions: at 0.1 µM;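 note: values are mean percent inhibition of FGFR4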

Sequence of Fibroblast growth factor receptor 3 (Homo sapiens) (P22607 23-806 limits assumed): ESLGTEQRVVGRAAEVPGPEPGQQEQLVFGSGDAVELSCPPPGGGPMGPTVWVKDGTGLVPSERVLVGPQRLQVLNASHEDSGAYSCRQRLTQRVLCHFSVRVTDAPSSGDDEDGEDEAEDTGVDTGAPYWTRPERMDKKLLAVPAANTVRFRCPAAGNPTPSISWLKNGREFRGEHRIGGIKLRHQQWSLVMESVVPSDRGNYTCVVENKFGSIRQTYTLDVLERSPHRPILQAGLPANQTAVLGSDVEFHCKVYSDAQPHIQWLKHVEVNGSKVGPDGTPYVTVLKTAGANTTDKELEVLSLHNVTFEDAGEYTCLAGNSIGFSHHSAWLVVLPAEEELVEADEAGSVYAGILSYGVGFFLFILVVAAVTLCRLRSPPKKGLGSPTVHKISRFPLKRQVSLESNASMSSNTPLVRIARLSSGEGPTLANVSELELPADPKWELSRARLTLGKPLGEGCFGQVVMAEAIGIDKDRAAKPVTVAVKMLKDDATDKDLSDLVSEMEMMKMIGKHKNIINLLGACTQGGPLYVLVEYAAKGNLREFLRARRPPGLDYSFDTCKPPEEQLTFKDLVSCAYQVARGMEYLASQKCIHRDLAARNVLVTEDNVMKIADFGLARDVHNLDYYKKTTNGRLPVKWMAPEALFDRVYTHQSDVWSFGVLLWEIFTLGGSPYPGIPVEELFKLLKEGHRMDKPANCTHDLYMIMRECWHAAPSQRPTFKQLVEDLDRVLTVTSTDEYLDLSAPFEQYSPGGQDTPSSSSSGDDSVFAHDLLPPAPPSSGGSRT
Sequence of Tyrosine-protein kinase Fes/Fps (Homo sapiens) (P07332 whole entry): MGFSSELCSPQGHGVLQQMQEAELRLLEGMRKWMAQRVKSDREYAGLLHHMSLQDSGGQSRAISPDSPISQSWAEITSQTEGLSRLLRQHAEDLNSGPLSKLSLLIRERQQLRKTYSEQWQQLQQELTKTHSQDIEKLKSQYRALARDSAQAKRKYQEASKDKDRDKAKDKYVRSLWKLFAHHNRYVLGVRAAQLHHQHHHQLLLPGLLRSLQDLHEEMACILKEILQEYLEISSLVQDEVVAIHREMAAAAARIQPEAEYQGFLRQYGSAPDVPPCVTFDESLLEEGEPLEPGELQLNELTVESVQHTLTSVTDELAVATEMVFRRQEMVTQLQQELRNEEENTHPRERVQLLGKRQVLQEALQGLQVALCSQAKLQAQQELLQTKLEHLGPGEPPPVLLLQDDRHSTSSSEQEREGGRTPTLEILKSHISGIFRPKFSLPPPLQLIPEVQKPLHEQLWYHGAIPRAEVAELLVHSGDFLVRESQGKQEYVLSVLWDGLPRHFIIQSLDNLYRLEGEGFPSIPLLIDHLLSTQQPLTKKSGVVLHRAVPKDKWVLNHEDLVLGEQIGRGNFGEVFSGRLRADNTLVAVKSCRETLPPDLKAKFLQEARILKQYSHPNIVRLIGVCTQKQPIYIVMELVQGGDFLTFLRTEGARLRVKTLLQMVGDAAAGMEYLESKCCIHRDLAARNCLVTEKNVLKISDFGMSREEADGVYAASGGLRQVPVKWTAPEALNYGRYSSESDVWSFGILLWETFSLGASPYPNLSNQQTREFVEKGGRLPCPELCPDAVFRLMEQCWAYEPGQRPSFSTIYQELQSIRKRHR
Sequence of Receptor tyrosine-protein kinase erbB-4 (Homo sapiens) (Q15303 whole entry): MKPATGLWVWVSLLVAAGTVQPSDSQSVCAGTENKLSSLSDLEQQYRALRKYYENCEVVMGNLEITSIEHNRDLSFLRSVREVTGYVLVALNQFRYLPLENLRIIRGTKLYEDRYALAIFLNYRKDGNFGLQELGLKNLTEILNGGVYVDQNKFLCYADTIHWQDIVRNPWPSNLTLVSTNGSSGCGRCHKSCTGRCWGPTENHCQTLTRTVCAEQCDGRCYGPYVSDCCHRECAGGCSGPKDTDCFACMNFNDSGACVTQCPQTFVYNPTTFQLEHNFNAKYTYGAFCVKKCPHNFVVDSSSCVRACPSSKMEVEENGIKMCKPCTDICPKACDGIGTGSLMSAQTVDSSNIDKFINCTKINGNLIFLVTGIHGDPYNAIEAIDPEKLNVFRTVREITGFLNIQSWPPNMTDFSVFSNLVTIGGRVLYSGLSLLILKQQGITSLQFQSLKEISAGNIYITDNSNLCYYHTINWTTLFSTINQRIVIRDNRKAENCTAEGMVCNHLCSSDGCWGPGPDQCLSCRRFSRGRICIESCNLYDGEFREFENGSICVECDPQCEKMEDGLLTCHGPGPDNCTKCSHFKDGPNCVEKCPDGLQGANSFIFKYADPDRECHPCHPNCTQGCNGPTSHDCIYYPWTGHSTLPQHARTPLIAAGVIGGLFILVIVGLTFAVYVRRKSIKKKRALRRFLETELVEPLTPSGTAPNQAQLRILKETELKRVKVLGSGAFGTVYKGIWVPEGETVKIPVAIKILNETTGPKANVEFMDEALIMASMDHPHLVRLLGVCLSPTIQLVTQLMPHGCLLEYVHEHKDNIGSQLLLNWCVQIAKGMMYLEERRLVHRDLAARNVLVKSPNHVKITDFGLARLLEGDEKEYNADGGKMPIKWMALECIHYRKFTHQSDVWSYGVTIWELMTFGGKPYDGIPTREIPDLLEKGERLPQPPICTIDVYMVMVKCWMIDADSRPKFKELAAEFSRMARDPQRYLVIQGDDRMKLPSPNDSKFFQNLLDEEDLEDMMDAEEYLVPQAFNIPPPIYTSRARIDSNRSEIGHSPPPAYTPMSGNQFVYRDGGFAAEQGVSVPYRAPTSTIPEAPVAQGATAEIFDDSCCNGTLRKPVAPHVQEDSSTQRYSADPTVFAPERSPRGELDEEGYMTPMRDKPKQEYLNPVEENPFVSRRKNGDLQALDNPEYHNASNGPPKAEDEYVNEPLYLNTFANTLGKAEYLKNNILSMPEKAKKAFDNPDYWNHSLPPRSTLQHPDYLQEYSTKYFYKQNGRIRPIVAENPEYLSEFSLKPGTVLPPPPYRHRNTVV
Sequence of Receptor tyrosine-protein kinase erbB-2 (Homo sapiens) (P04626 whole entry): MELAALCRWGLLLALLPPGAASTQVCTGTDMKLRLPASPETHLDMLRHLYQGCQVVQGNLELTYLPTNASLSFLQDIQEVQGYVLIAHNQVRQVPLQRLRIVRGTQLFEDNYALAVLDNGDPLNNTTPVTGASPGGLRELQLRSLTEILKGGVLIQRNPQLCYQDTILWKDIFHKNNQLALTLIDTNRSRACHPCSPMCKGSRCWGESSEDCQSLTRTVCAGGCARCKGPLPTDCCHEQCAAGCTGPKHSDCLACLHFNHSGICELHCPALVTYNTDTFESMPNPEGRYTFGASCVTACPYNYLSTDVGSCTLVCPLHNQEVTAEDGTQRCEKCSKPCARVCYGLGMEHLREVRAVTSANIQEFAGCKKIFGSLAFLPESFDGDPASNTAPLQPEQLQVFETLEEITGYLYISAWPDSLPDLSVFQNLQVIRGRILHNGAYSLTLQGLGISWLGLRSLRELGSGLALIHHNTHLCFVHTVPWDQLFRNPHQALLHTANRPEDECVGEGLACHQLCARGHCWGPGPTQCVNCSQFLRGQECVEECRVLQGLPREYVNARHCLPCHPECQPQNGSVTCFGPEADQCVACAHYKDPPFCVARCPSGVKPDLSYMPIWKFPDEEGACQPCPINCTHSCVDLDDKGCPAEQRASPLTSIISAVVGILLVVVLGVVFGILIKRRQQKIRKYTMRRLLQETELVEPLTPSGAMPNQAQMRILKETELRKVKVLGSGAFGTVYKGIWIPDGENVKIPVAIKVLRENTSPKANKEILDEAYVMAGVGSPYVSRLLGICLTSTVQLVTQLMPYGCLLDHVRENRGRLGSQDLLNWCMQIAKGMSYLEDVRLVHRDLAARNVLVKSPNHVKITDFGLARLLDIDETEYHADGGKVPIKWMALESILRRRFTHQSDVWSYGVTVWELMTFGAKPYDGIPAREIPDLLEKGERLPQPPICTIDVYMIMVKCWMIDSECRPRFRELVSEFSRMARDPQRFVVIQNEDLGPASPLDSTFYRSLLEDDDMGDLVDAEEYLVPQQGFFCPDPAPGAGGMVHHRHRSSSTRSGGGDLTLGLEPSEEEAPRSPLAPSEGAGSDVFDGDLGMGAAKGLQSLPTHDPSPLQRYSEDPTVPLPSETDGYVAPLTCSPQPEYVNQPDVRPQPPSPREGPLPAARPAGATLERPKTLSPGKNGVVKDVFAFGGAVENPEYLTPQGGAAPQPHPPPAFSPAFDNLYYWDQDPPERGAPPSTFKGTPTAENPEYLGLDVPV
Sequence of Tyrosine-protein kinase Fer (Homo sapiens) (P16591 whole entry, looked up): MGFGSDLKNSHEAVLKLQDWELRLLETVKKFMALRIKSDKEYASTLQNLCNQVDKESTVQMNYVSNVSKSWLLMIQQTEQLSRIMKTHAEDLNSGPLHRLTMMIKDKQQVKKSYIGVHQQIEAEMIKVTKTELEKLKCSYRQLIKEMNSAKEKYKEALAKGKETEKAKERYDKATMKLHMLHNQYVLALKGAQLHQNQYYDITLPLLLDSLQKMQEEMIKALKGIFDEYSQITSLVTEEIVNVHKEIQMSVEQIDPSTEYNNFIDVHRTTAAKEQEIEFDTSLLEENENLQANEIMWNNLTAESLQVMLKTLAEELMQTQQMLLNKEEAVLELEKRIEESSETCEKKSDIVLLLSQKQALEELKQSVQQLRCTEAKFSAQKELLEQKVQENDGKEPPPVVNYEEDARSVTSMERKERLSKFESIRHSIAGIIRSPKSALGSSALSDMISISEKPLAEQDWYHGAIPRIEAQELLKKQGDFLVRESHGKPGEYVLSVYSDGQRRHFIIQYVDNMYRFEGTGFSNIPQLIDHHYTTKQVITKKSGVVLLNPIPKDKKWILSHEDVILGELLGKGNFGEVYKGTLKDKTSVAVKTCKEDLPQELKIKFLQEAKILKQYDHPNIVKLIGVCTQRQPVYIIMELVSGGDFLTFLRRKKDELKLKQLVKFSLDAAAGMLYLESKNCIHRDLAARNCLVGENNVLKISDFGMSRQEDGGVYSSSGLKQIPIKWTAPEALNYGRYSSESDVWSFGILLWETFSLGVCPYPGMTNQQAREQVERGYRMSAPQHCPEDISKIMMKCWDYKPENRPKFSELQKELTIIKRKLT

SMILES	inhibition [1] [%]	inhibition [2] [%]	inhibition [3] [%]	inhibition [4] [%]	inhibition [5] [%]	inhibition [6] [%]	inhibition [7] [%]	inhibition [8] [%]	inhibition [9] [%]	inhibition [10] [%]	inhibition [11] [%]	inhibition [12] [%]	inhibition [13] [%]	inhibition [14] [%]	inhibition [15] [%]	inhibition [16] [%]	inhibition [17] [%]	inhibition [18] [%]	inhibition [19] [%]	inhibition [20] [%]
O=S(=O)(CCOCc1ccc(-c2ccc3ncnc(Nc4ccc(OCc5cccc(F)c5)c(Cl)c4)c3c2)o1)c1ccccc1	6.76	-0.47	3.29	1.15	1.36	11.6	69.8	27.5	82.6	-3.62	-0.81	0.82	1.19	1.05	5.27	-0.62	3.75	0.41	6.24	1.07
NS(=O)(=O)c1ccc(-c2cc3ccncc3cc2OCc2ccccc2)cc1	12.6	5.73	3.29	2.88	2.91	2.03	3.62	7.38	8.97	5.47	8.24	2.42	4.62	4.72	3.35	2.27	3.78	2.04	2.76	-2.59
CN(C)C(=O)O[C@H]1CN[C@H](C#Cc2cc3ncnc(Nc4ccc(OCc5cccc(F)c5)c(Cl)c4)c3s2)C1	14.1	4.55	5.69	2.43	3.92	4	50.4	92.5	120	1.02	-0.03	2.17	3.06	2.33	5.24	2.11	7.78	5.3	5.64	0.8
Oc1cccc(-c2nc(-c3ccccc3)[nH]c2-c2ccncc2)c1	26.1	9.06	19.3	6.41	9.99	4.55	3.87	12.6	19.4	3.43	0.53	2.34	1.64	1.95	7.19	4	9.16	4.28	5.69	1.36
N#Cc1cccc(Nc2nccc(-c3cnn4ncccc34)n2)c1	46.2	4.19	3.9	5.63	22.5	1.23	5.3	8.57	19.1	9.92	48.9	7.07	34.3	4.73	8.94	7.31	23.4	9.72	17.2	-0.11
COc1cc(/C=N/Nc2ncnc3c2cnn3C(C)C)ccc1O	30.4	2.7	4.2	3.42	21.4	1.13	3.23	3.96	6.31	2.02	7.03	1.26	5.37	-0.65	2.77	1.99	7.97	1.62	7.76	-8.41
ON=C1CCc2cc(-c3nc(C4CCNCC4)[nH]c3-c3ccncc3)ccc21	-8.09	2.51	-3.73	-0.77	1.02	-0.06	-5.12	5.23	10.6	-0.49	0.21	0.52	0.86	-5.96	-0.14	-1.99	5.39	3.1	2.75	–
c1ccc(Cc2nc3ccc(Nc4ncnc5ccccc45)cc3[nH]2)cc1	12.8	3.69	6.08	1.42	1.8	2.07	51.6	98.2	115	0.32	6.1	1.75	3.02	2.15	1.67	5.23	7.58	4.51	5.34	-1.72
CN(c1ccc(NC(=O)Nc2ccc(OC(F)(F)F)cc2)cc1)c1ccnc(Nc2cccc(S(N)(=O)=O)c2)n1	54.8	3.87	8.25	1.79	30.7	2.39	4.23	7.13	14.5	12.6	60.4	4.7	21.8	2.49	20.3	16.2	53.9	3.87	23.3	-0.53
NS(=O)(=O)c1ccc(Nc2cc(-c3cccc(O)c3)n[nH]2)cc1	12.4	8.13	1.98	1.74	4.14	1.73	-4.93	14.3	14.3	2.71	7.21	3.6	4.45	7.55	14.2	8.82	15.9	9.15	13.4	-0.72
COc1cc2ncn(-c3cc(OCc4ccccc4S(C)(=O)=O)c(C#N)s3)c2cc1OC	36	5.99	4.4	4.74	17.1	0.83	-1.42	8.79	8.72	6.67	10.3	2.71	3.13	12.1	19.3	8.86	31.6	9.71	24.1	2
Nc1nccc(C#Cc2cncnc2Nc2ccc(OCc3cccc(F)c3)c(Cl)c2)n1	7.89	5.26	4.02	1.01	2.68	-1.45	-8.09	14.2	24.8	2.1	3.48	3.46	4.65	5.53	4.02	4.45	8.42	5.34	5.62	2.52
CN(C)C(=O)O[C@@H]1CN[C@@H](C#Cc2cc3ncnc(Nc4ccc(OCc5cccc(F)c5)c(Cl)c4)c3s2)C1	-1.82	2.5	-1.81	1.64	3.64	-1.37	27.1	107	130	0.75	-0.72	-0.22	1.12	-0.27	1.69	0.19	4.88	-0.96	2.96	-1.62
